According to article PMC11006913:
Changes are numbered by the printed parent chain.

How the values were obtained:
Assay in all cases: PBM; 200 nM protein, PBS
Settings in all cases: dsDNA, one strand shown
[1] = molecular target: T1, SIX6 (Homo sapiens, UniProt O95475 114-200, L167I)
T1 sequence: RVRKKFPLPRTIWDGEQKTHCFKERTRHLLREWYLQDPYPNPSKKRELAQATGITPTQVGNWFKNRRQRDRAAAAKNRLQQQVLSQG

[2] = molecular target: HOXC9 (Homo sapiens, UniProt P31274 178-260, K195R)
[3] = molecular target: T2, SIX6 (Homo sapiens, UniProt O95475 114-200, L143V)
T2 sequence: T1 sequence with L30V, I54L

[4] = molecular target: T3, SIX6 (Homo sapiens, UniProt O95475 114-200, H141N)
T3 sequence: T1 sequence with H28N, I54L

[5] = molecular target: T4, SIX6 (Homo sapiens, UniProt O95475 114-200, T165P)
T4 sequence: T1 sequence with T52P, I54L

[6] = molecular target: T5, SIX6 (Homo sapiens, UniProt O95475 114-200, L167M)
T5 sequence: T1 sequence with I54M

[7] = molecular target: T6, SIX6 (Homo sapiens, UniProt O95475 114-200, L143M)
T6 sequence: T1 sequence with L30M, I54L

[8] = molecular target: T7, SIX6 (Homo sapiens, UniProt O95475 114-200, L143I)
T7 sequence: T1 sequence with L30I, I54L

[9] = molecular target: T8, SIX6 (Homo sapiens, UniProt O95475 114-200, T165G)
T8 sequence: T1 sequence with T52G, I54L

[10] = molecular target: T9, SIX6 (Homo sapiens, UniProt O95475 114-200, T139Q)
T9 sequence: T1 sequence with T26Q, I54L

[11] = molecular target: HOXC9 (Homo sapiens, UniProt P31274 178-260)
Sequence of HOXC9 (Homo sapiens, UniProt P31274 178-260) (P31274 178-260): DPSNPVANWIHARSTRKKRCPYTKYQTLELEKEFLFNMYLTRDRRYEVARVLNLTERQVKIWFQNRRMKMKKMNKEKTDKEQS

[12] = molecular target: T10, SIX6 (Homo sapiens, UniProt O95475 114-200, T165A)
T10 sequence: T1 sequence with T52A, I54L

[13] = molecular target: HOXC9 (Homo sapiens, UniProt P31274 178-260, R193K)
Sequence of HOXC9 (Homo sapiens, UniProt P31274 178-260, R193K) (P31274 178-260 R193K): as the sequence (P31274 178-260) above, with R16K counted along it

[14] = molecular target: T11, SIX6 (Homo sapiens, UniProt O95475 114-200, L167V)
T11 sequence: T1 sequence with I54V

[15] = molecular target: T12, SIX6 (Homo sapiens, UniProt O95475 114-200)
T12 sequence: T1 sequence with I54L

[16] = molecular target: T13, SIX6 (Homo sapiens, UniProt O95475 114-200, T165I)
T13 sequence: T1 sequence with T52I, I54L

[17] = molecular target: HOXC9 (Homo sapiens, UniProt P31274 178-260, R222W)
Sequence of HOXC9 (Homo sapiens, UniProt P31274 178-260, R222W) (P31274 178-260 R222W): as the sequence (P31274 178-260) above, with R45W counted along it

[18] = molecular target: MSX2 (Homo sapiens, UniProt P35548 130-214, R199I)
Sequence of MSX2 (Homo sapiens, UniProt P35548 130-214, R199I) (P35548 130-214 R199I): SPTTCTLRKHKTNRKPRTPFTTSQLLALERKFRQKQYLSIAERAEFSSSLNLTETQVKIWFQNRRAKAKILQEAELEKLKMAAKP

[19] = molecular target: MSX2 (Homo sapiens, UniProt P35548 130-214)
Sequence of MSX2 (Homo sapiens, UniProt P35548 130-214) (P35548 130-214): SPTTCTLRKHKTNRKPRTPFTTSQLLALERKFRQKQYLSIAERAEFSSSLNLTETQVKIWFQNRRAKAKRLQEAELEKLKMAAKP

[20] = molecular target: MSX2 (Homo sapiens, UniProt P35548 130-214, F161Y)
Sequence of MSX2 (Homo sapiens, UniProt P35548 130-214, F161Y) (P35548 130-214 F161Y): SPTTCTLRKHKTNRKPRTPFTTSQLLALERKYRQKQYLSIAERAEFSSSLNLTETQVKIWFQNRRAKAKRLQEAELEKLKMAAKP

[21] = molecular target: NKX3-2 (Homo sapiens, UniProt P78367 192-278, P234S)
Sequence of NKX3-2 (Homo sapiens, UniProt P78367 192-278, P234S) (P78367 192-278 P234S): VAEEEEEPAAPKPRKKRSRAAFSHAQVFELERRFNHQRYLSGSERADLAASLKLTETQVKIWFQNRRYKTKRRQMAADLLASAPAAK

[22] = molecular target: NKX3-2 (Homo sapiens, UniProt P78367 192-278)
Sequence of NKX3-2 (Homo sapiens, UniProt P78367 192-278) (P78367 192-278): as the sequence (P78367 192-278 P234S) above, with S43P counted along it

[23] = molecular target: HOXA2 (Homo sapiens, UniProt O43364 129-215, R185T)
Sequence of HOXA2 (Homo sapiens, UniProt O43364 129-215, R185T) (O43364 129-215 R185T): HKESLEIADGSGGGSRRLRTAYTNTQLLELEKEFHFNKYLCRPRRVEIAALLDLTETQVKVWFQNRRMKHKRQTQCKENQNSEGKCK

[24] = molecular target: VAX1 (Homo sapiens, UniProt Q5SQQ9 86-172)
Sequence of VAX1 (Homo sapiens, UniProt Q5SQQ9 86-172) (Q5SQQ9 86-172): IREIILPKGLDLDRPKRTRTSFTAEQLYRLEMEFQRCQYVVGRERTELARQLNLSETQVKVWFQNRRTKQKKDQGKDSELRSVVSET

[25] = molecular target: VAX1 (Homo sapiens, UniProt Q5SQQ9 86-172, T142I)
Sequence of VAX1 (Homo sapiens, UniProt Q5SQQ9 86-172, T142I) (Q5SQQ9 86-172 T142I): as the sequence (Q5SQQ9 86-172) above, with T57I counted along it

[26] = molecular target: HOXA2 (Homo sapiens, UniProt O43364 129-215)
Sequence of HOXA2 (Homo sapiens, UniProt O43364 129-215) (O43364 129-215): as the sequence (O43364 129-215 R185T) above, with T57R counted along it

[27] = molecular target: VAX1 (Homo sapiens, UniProt Q5SQQ9 86-172, K157R)
Sequence of VAX1 (Homo sapiens, UniProt Q5SQQ9 86-172, K157R) (Q5SQQ9 86-172 K157R): as the sequence (Q5SQQ9 86-172) above, with K72R counted along it

[28] = molecular target: ALX3 (Homo sapiens, UniProt O95076 139-225, N203Q)
Sequence of ALX3 (Homo sapiens, UniProt O95076 139-225, N203Q) (O95076 139-225 N203Q): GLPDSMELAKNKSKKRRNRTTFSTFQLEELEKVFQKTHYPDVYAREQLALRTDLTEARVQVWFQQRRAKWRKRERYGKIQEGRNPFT

[29] = molecular target: ALX3 (Homo sapiens, UniProt O95076 139-225)
Sequence of ALX3 (Homo sapiens, UniProt O95076 139-225) (O95076 139-225): as the sequence (O95076 139-225 N203Q) above, with Q65N counted along it

[30] = molecular target: ALX3 (Homo sapiens, UniProt O95076 139-225, L168Q)
Sequence of ALX3 (Homo sapiens, UniProt O95076 139-225, L168Q) (O95076 139-225 L168Q): as the sequence (O95076 139-225 N203Q) above, with L30Q, Q65N counted along it

[31] = molecular target: ALX3 (Homo sapiens, UniProt O95076 139-225, L168V)
Sequence of ALX3 (Homo sapiens, UniProt O95076 139-225, L168V) (O95076 139-225 L168V): as the sequence (O95076 139-225 N203Q) above, with L30V, Q65N counted along it

[32] = molecular target: ALX3 (Homo sapiens, UniProt O95076 139-225, N203S)
Sequence of ALX3 (Homo sapiens, UniProt O95076 139-225, N203S) (O95076 139-225 N203S): as the sequence (O95076 139-225 N203Q) above, with Q65S counted along it

Sequence of HOXC9 (Homo sapiens, UniProt P31274 178-260, K195R) (P31274 178-260 K195R): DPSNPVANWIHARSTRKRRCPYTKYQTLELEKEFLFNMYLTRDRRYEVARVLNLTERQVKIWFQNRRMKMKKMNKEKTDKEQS

Question: Which binding signal [1] does the source give for CCAGACGG here?
Answer: 8.98 upbm affinity estimate (log intensity, higher = more binding, comparable within an allelic series)

Question: What about the binding signal [2] of the same sequence?
Answer: 9.56 upbm affinity estimate (log intensity, higher = more binding, comparable within an allelic series)

Question: And the binding signal [3]?
Answer: 8.84 upbm affinity estimate (log intensity, higher = more binding, comparable within an allelic series)

Question: And the binding signal [4]?
Answer: 8.93 upbm affinity estimate (log intensity, higher = more binding, comparable within an allelic series)

Question: And the binding signal [5]?
Answer: 8.91 upbm affinity estimate (log intensity, higher = more binding, comparable within an allelic series)

Question: And the binding signal [6]?
Answer: 9.05 upbm affinity estimate (log intensity, higher = more binding, comparable within an allelic series)

Question: What about the binding signal [7] of the same sequence?
Answer: 9.07 upbm affinity estimate (log intensity, higher = more binding, comparable within an allelic series)

Question: What about the binding signal [8] of the same sequence?
Answer: 8.95 upbm affinity estimate (log intensity, higher = more binding, comparable within an allelic series)

Question: And the binding signal [9]?
Answer: 9.01 upbm affinity estimate (log intensity, higher = more binding, comparable within an allelic series)

Question: And the binding signal [10]?
Answer: 9.12 upbm affinity estimate (log intensity, higher = more binding, comparable within an allelic series)

Question: And the binding signal [11]?
Answer: 9.6 upbm affinity estimate (log intensity, higher = more binding, comparable within an allelic series)

Question: What about the binding signal [12] of the same sequence?
Answer: 8.94 upbm affinity estimate (log intensity, higher = more binding, comparable within an allelic series)

Question: What about the binding signal [13] of the same sequence?
Answer: 9.51 upbm affinity estimate (log intensity, higher = more binding, comparable within an allelic series)

Question: And the binding signal [14]?
Answer: 9.01 upbm affinity estimate (log intensity, higher = more binding, comparable within an allelic series)

Question: What about the binding signal [15] of the same sequence?
Answer: 9.03 upbm affinity estimate (log intensity, higher = more binding, comparable within an allelic series)

Question: What about the binding signal [16] of the same sequence?
Answer: 9.05 upbm affinity estimate (log intensity, higher = more binding, comparable within an allelic series)

Question: And the binding signal [17]?
Answer: 9.67 upbm affinity estimate (log intensity, higher = more binding, comparable within an allelic series)

Question: Which binding signal [1] does the source give for CCCCAGCG here?
Answer: 9.09 upbm affinity estimate (log intensity, higher = more binding, comparable within an allelic series)

Question: What about the binding signal [3] of the same sequence?
Answer: 8.99 upbm affinity estimate (log intensity, higher = more binding, comparable within an allelic series)

Question: And the binding signal [4]?
Answer: 9.25 upbm affinity estimate (log intensity, higher = more binding, comparable within an allelic series)

Question: What about the binding signal [5] of the same sequence?
Answer: 9.01 upbm affinity estimate (log intensity, higher = more binding, comparable within an allelic series)

Question: What about the binding signal [6] of the same sequence?
Answer: 9.24 upbm affinity estimate (log intensity, higher = more binding, comparable within an allelic series)

Question: And the binding signal [7]?
Answer: 9.04 upbm affinity estimate (log intensity, higher = more binding, comparable within an allelic series)

Question: What about the binding signal [8] of the same sequence?
Answer: 9 upbm affinity estimate (log intensity, higher = more binding, comparable within an allelic series)

Question: What about the binding signal [9] of the same sequence?
Answer: 9.14 upbm affinity estimate (log intensity, higher = more binding, comparable within an allelic series)

Question: What about the binding signal [10] of the same sequence?
Answer: 9.23 upbm affinity estimate (log intensity, higher = more binding, comparable within an allelic series)

Question: And the binding signal [18]?
Answer: 9.51 upbm affinity estimate (log intensity, higher = more binding, comparable within an allelic series)

Question: What about the binding signal [12] of the same sequence?
Answer: 9.18 upbm affinity estimate (log intensity, higher = more binding, comparable within an allelic series)

Question: What about the binding signal [19] of the same sequence?
Answer: 9.6 upbm affinity estimate (log intensity, higher = more binding, comparable within an allelic series)

Question: What about the binding signal [14] of the same sequence?
Answer: 9.13 upbm affinity estimate (log intensity, higher = more binding, comparable within an allelic series)

Question: And the binding signal [15]?
Answer: 9.15 upbm affinity estimate (log intensity, higher = more binding, comparable within an allelic series)

Question: What about the binding signal [16] of the same sequence?
Answer: 9.2 upbm affinity estimate (log intensity, higher = more binding, comparable within an allelic series)

Question: And the binding signal [20]?
Answer: 9.52 upbm affinity estimate (log intensity, higher = more binding, comparable within an allelic series)

Question: What about the binding signal [21] of the same sequence?
Answer: 10.5 upbm affinity estimate (log intensity, higher = more binding, comparable within an allelic series)

Question: And the binding signal [22]?
Answer: 10.6 upbm affinity estimate (log intensity, higher = more binding, comparable within an allelic series)

Question: What does the source list for AGATATAC?
Answer: binding signal [1]: 11 upbm affinity estimate (log intensity, higher = more binding, comparable within an allelic series); binding signal [3]: 10.4 upbm affinity estimate (log intensity, higher = more binding, comparable within an allelic series); binding signal [4]: 10.8 upbm affinity estimate (log intensity, higher = more binding, comparable within an allelic series); binding signal [5]: 9.92 upbm affinity estimate (log intensity, higher = more binding, comparable within an allelic series); binding signal [6]: 10.9 upbm affinity estimate (log intensity, higher = more binding, comparable within an allelic series); binding signal [7]: 10.9 upbm affinity estimate (log intensity, higher = more binding, comparable within an allelic series); binding signal [8]: 10.4 upbm affinity estimate (log intensity, higher = more binding, comparable within an allelic series); binding signal [9]: 11 upbm affinity estimate (log intensity, higher = more binding, comparable within an allelic series); binding signal [23]: 8.17 upbm affinity estimate (log intensity, higher = more binding, comparable within an allelic series); binding signal [10]: 10.9 upbm affinity estimate (log intensity, higher = more binding, comparable within an allelic series); binding signal [12]: 10.8 upbm affinity estimate (log intensity, higher = more binding, comparable within an allelic series); binding signal [14]: 10.7 upbm affinity estimate (log intensity, higher = more binding, comparable within an allelic series); binding signal [15]: 10.9 upbm affinity estimate (log intensity, higher = more binding, comparable within an allelic series); binding signal [24]: 8.24 upbm affinity estimate (log intensity, higher = more binding, comparable within an allelic series); binding signal [16]: 10.8 upbm affinity estimate (log intensity, higher = more binding, comparable within an allelic series); binding signal [25]: 8.22 upbm affinity estimate (log intensity, higher = more binding, comparable within an allelic series); binding signal [26]: 8.19 upbm affinity estimate (log intensity, higher = more binding, comparable within an allelic series); binding signal [27]: 8.23 upbm affinity estimate (log intensity, higher = more binding, comparable within an allelic series)

Question: Which binding signal [1] does the source give for GGCGGACC here?
Answer: 8.97 upbm affinity estimate (log intensity, higher = more binding, comparable within an allelic series)

Question: What about the binding signal [3] of the same sequence?
Answer: 8.88 upbm affinity estimate (log intensity, higher = more binding, comparable within an allelic series)

Question: What about the binding signal [4] of the same sequence?
Answer: 9.01 upbm affinity estimate (log intensity, higher = more binding, comparable within an allelic series)

Question: What about the binding signal [5] of the same sequence?
Answer: 8.96 upbm affinity estimate (log intensity, higher = more binding, comparable within an allelic series)

Question: What about the binding signal [6] of the same sequence?
Answer: 8.9 upbm affinity estimate (log intensity, higher = more binding, comparable within an allelic series)

Question: What about the binding signal [7] of the same sequence?
Answer: 8.83 upbm affinity estimate (log intensity, higher = more binding, comparable within an allelic series)

Question: And the binding signal [8]?
Answer: 8.88 upbm affinity estimate (log intensity, higher = more binding, comparable within an allelic series)

Question: And the binding signal [9]?
Answer: 8.99 upbm affinity estimate (log intensity, higher = more binding, comparable within an allelic series)

Question: What about the binding signal [10] of the same sequence?
Answer: 8.91 upbm affinity estimate (log intensity, higher = more binding, comparable within an allelic series)

Question: And the binding signal [28]?
Answer: 7.72 upbm affinity estimate (log intensity, higher = more binding, comparable within an allelic series)

Question: What about the binding signal [12] of the same sequence?
Answer: 8.99 upbm affinity estimate (log intensity, higher = more binding, comparable within an allelic series)

Question: And the binding signal [14]?
Answer: 8.82 upbm affinity estimate (log intensity, higher = more binding, comparable within an allelic series)

Question: What about the binding signal [29] of the same sequence?
Answer: 7.74 upbm affinity estimate (log intensity, higher = more binding, comparable within an allelic series)

Question: What about the binding signal [15] of the same sequence?
Answer: 8.92 upbm affinity estimate (log intensity, higher = more binding, comparable within an allelic series)

Question: And the binding signal [30]?
Answer: 7.74 upbm affinity estimate (log intensity, higher = more binding, comparable within an allelic series)

Question: What about the binding signal [16] of the same sequence?
Answer: 8.89 upbm affinity estimate (log intensity, higher = more binding, comparable within an allelic series)

Question: What about the binding signal [31] of the same sequence?
Answer: 7.69 upbm affinity estimate (log intensity, higher = more binding, comparable within an allelic series)

Question: What about the binding signal [32] of the same sequence?
Answer: 7.67 upbm affinity estimate (log intensity, higher = more binding, comparable within an allelic series)
